Source: PubChem BioAssay
In the library only some 21% were active in any assay of this set; here they are far more common.
Gal4-VP16 FLuc: inhibits Gal4-VP16 luciferase reporter, ROR gamma counter-screen | Drosophila S2 Gal4-VP16 UAS-luciferase, luminescence, 20 h | Potency, µM (doses to about 53.6 µM), for inactives: at the top dose activity, negative = inhibition, hits mostly inhibitors | 310,000 tested, 3.5% active;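 note: Gal4-VP16 expression switched on by copper sulfate through the metallothionein promoter; potency is the fitted concentration of half-maximal effect; nearly all actives have a fitted effect of over 50% in size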
RORgamma inh: ROR gamma (mouse) transcription inhibition; P51450; Drosophila S2 Gal4-RORgamma UAS-luciferase reporter, 20 h; Potency, µM (doses to about 53.6 µM), for inactives: at the highest dose activity change, negative = inhibition, most hits filed as inhibitors; 310,000 tested, 5.4% active; AID 2551; note: potency is the fitted concentration of half-maximal effect; nearly all actives have a fitted effect of over 60% in size
Target sequence (P51450 whole entry, looked up, the tested form may be a part): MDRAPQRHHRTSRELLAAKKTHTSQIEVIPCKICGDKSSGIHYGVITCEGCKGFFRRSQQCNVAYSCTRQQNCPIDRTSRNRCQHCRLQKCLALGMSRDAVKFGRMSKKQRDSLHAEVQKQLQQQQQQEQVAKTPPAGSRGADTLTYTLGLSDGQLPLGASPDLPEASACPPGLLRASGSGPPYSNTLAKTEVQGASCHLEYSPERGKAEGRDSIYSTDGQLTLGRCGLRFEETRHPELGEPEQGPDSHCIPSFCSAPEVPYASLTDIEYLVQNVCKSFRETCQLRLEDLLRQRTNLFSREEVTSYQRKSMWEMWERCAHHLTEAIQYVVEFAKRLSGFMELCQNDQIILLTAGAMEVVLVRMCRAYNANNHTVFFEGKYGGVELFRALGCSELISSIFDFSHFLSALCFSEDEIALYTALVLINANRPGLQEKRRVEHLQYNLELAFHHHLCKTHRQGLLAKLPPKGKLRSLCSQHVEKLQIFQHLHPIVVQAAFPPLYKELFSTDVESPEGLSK
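ROR gamma transcriptional activity was tracked as Gal4-UAS luciferase output in stably transfected Drosophila Schneider cells, with compound added 1 hr before 700 uM copper sulfate induction and a 20 hr ambient-temperature incubation.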
ELG1 repair inh: blocks ELG1-dependent DNA repair in HEK293T cells; HEK293T ELG1-luciferase reporter, luminescence, 16 h; DNA damage induced by 5-fluorouridine; Potency, µM (series often up to 46.1 µM), for the others: at the highest dose activity change, negative = inhibition, usual class: inhibitors; 330,000 tested, 2.3% active; AID 504467; note: potency is the fitted concentration of half-maximal effect; nearly all actives have a fitted effect of over 55% in size
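Overnight (16 hr) co-exposure of 2,000 cells/well to 5-fluorouridine and compound at 37 °C preceded detection. Luciferase was quantified via ONE-Glo luminescence; loss of signal denotes inhibition.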
DT40 TDP1 no CPT: qHTS for Inhibitors of human tyrosyl-DNA phosphodiesterase 1 (TDP1): qHTS in cells in absence of CPT; AID 686978, 2013; Potency, µM (doses to about 46.2 µM), inactives show at the top dose activity change, negative = growth inhibition, most hits filed as inhibitors; 420,000 tested, 15% active; DT40 Tdp1-/- hTDP1 cells, no CPT, ATP luminescence, 48 h; note: potency is the fitted concentration of half-maximal effect; nearly all actives have a fitted effect of over 55% in size
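Seeded 400 DT40-hTDP1 cells/well (vehicle DMSO, no 20 nM CPT); pinned compounds; ≥48 hr at 37 °C; CellTiter-Glo luminescence as viability measure.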
IL-1B inflam inh: inhibitors of inflammasome signaling (IL-1 beta secretion); THP-1 LPS/ATP IL-1B secretion, AlphaLISA, 16 h; hits give low values; AID 743279; 360,000 tested, 4.7% active; activity change, % at 57.5 µM; in the data active = activity change below about -50%; inconclusive = mostly about -30% to -49%
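THP-1 cells pretreated 1 hr with compounds (up to 57.5 uM final), then stimulated with LPS (250 ng/mL final) plus ATP (1.25 mM final); secreted IL-1B measured by AlphaLISA after 16 hr, decreased signal indicating inhibition.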
DT40 TDP1 CPT: growth inhibition of DT40 Tdp1-/-;hTDP1 cells with camptothecin (screen for TDP1 inhibitors). chicken DT40 Tdp1-/-;hTDP1 cells + 20 nM CPT, ATP luminescence, 48 h. Potency, µM (doses to about 46.2 µM), for the others: top-dose activity change, negative = growth inhibition, usual class: inhibitors. 420,000 tested, 12% active; note: potency is the fitted concentration of half-maximal effect; nearly all actives have a fitted effect of over 55% in size
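Chicken DT40 Tdp1-/- cells complemented with human TDP1, 400 cells/well, exposed to compounds plus 20 nM camptothecin for at least 48 h at 37 C; viability read as ATP content by CellTiter-Glo luminescence.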
Active calls of the source: *; i = inactive; ? = inconclusive; · = no result shown; [ ] = another dose, or the depositor's remark. Unless noted, calls come from the whole dose curve; as a rule, active = well fitted curve in the direction sought with a large enough effect; inconclusive = small, poorly fitted or top-dose-only effect, or another doubt; inactive = no such curve, though single readings can be large; an effect the other way counts as inactive or inconclusive. % is set by controls: 0 for no effect and ±100 for the full control effect.

SMILES | Gal4-VP16 FLuc | RORgamma inh | ELG1 repair inh | DT40 TDP1 no CPT | IL-1B inflam inh | DT40 TDP1 CPT
COCCCNc1ccn2nc(-c3cccc(OCc4ccccc4)c3)cc2n1 | · | · | · | 7.3µM* | 23 | ?
COc1cccc(CN2CC34CCC(CC3S2(=O)=O)O4)c1 (stereo not drawn) | 0% | 11% | · | · | · | ·
Nc1nc(=S)c2ncn([C@@H]3O[C@H](CO)[C@@H](O)[C@H]3O)c2[nH]1 | · | · | ? | 1.8µM* | 0 | 1.6µM*
CCC/C(=C1/c2ccccc2C(=O)N1c1ccccc1)c1ccc2c(c1)OCCO2 | · | · | -20% | -28% | 34 | ?
CCOc1cccc2cc(-c3nc(-c4ccc(Cl)cc4)c(C)s3)c(=O)oc12 | · | · | · | -8% | · | 7%
O=C1CC(=O)CC(c2ccccc2Cl)C1 | -6% | ? | 19% | 5% | 22 | -5%
O=C(OCc1nnc(-c2ccccc2)o1)C1CC(=O)N(CCc2ccccc2)C1 (stereo not drawn) | · | · | ? | ? | 0 | 0%
Fc1cc(Br)ccc1Nc1c2c(nc3nc(-c4cccs4)nn13)CCCC2 | · | · | · | 18µM* | · | 21µM*
Cc1cccc(CC(=O)NCC(=O)NCc2cc(=O)n(C)c(=O)n2C)c1 | -2% | -4% | 0% | ? | 1 | 12µM*
O=C(Sc1ccc(Cl)cc1)c1ccccn1 | · | · | · | 16µM* | -83* | 16µM*
COc1ccc(NC(=O)Cn2c(SCc3cccc(Cl)c3)nc3ccncc32)c(OC)c1OC | · | · | · | ? | · | 21µM*
COc1ccc(N2CC(C(=O)N[C@H](C(=O)NC(C)c3ccccc3)C(C)C)CC2=O)cc1 (stereo partly drawn) | -9% | 11% | -7% | 4% | -11 | 1%
CCOC(=O)C1=C(CS(=O)(=O)c2c(C)cc(C)cc2C)NC(=O)NC1c1cccc(OC)c1 (stereo not drawn) | · | · | · | ? | · | -15%
Cc1cccc(C(=O)N2CCC(=O)N(C(COCc3cccc(Cl)c3)Cc3ccccc3)CC2)c1 (stereo not drawn) | -11% | 44% | ? | 16µM* | -29 | ?
c1ccc2c(c1)[nH]c1c(NCC3CCCO3)ncnc12 (stereo not drawn) | ? | ? | 15µM* | 15µM* | 11 | ?
CCCCCNC(=O)C(c1cccc2ccccc12)n1c(=O)c(-c2cc3ccccc3[nH]2)nc2ccccc21 (stereo not drawn) | · | · | · | ? | 58 | ?
O=C(c1ccc2snnc2c1)N1CCN(c2ccccc2)CC1 | 2% | 4% | 23% | -19% | -14 | -6%
S=C(NC1CCCCC1)N1CCOCCOCCN(C(=S)NC2CCCCC2)CCOCCOCC1 | ? | -11% | 18µM* | ? | -9 | ?
CCOc1ccc(NC(=O)Nc2ccc3snnc3c2)cc1 | · | · | · | 16µM* | · | ?
COc1ccccc1OC(C)C(=O)Nc1cccc(-c2nc3ccccc3s2)c1 (stereo not drawn) | · | · | · | 12µM* | · | 21µM*
COc1ccc(S(=O)(=O)N=C2C=C(C)C(=O)C(C)=C2)cc1 | -11% | -9% | 10% | 21µM* | -3 | 15µM*
CC(C)c1ccc(CNC(=O)C2(C)CCCN2C)cc1 (stereo not drawn) | · | · | · | -21% | -23 | -2%
CC(=O)Nc1ccc2nc(SCC(=O)N3CCOCC3)sc2c1 | -13%[10 µM] | 18% | 5% | -1% | 11 | 6%
COc1cc(C(CC(=O)NCc2ccccc2Cl)N2Cc3ccccc3C2=O)cc(OC)c1OC (stereo not drawn) | · | · | · | -22% | · | -8%
CC(=O)c1ccc(N2C(=O)N(Cc3cccc(C(F)(F)F)c3)c3ccccc3S2(=O)=O)cc1 | · | · | · | 15µM* | · | 16µM*
SMILES | Gal4-VP16 FLuc | RORgamma inh | ELG1 repair inh | DT40 TDP1 no CPT | IL-1B inflam inh | DT40 TDP1 CPT
CC1C=CC=CC=CC=CC=CC=CC=CC(OC2OC(C)C(O)C(N)C2O)CC2OC(O)(CC(O)CC(O)C(O)CCC(O)CC(O)CC(=O)OC(C)C(C)C1O)CC(O)C2C(=O)O (stereo not drawn) | · | · | · | 3.3µM* | 63 | 4.6µM*
O=S1(=O)N[C@H](Cc2ccccc2)COc2cc(N3CCC[C@H]3CO)ccc21 | · | · | · | ? | 15 | -21%
COc1cccc(N2CCN(CC(=O)C34CC5CC(CC(C5)C3)C4)CC2)c1 | 1% | 18% | -5% | -16% | 0 | 3%
CCOc1cc(/C=N/NC(=O)c2nn(C)cc2Br)ccc1OCc1ccccc1 | -18% | 38% | 18µM* | 10µM* | 28 | 15µM*
COc1cccc(C(=O)NCCCc2ccccc2)c1OC | · | · | · | -29% | 6 | -16%
O=C([C@H]1O[C@@H](n2ccc(=O)[nH]c2=O)[C@H](O)[C@@H]1O)N(CCC1=CCCCC1)CC1CC1 | · | · | · | -41% | 9 | ?
O=C1NC[C@@H](CCCCN2CCN(CC3CCCCC3)C(=O)C2=O)N(CC2CCCCC2)C1=O | · | · | · | -13% | 4 | 4%
Cc1ccc(S(=O)(=O)CCC(=O)c2ccc(F)cc2)cc1 | 2.8µM* | 4µM* | 8% | 2.6µM* | -61* | 4.1µM*
Cc1nn(-c2ccccc2)c(N)c1C1(O)C(=O)N(C(C)C)c2ccccc21 (stereo not drawn) | -1% | 24% | 19% | 8.2µM* | 1 | 6.5µM*
CCC(=O)Nc1cccc2c1C(=O)N(C)C2=O | 2% | -25% | -2% | -14% | -10 | -12%
CN1CCCC(CNC(=O)c2cnn(-c3ncc4c(n3)-c3ccccc3CC4)c2C2CC2)C1 (stereo not drawn) | · | · | · | -10% | · | -12%[9.04 µM]
CC(c1ccon1)N(C)C(=O)CCc1nnc(CCCCc2ccccc2)o1 (stereo not drawn) | 2% | 16% | 9% | -11% | 50 | -21%
CCC(=O)Nc1nc(CC(=O)Nc2ccccc2OC)cs1 | 2% | 18% | -1% | -22% | 1 | 1%
NC(=S)NN=C1c2cc(OCCN3CCOCC3)ccc2-c2ccc(OCCN3CCOCC3)cc21 | 3.2µM* | 1.3µM* | ? | 16µM* | -96* | 16µM*
COc1ccc(-n2c(=O)c3c4c(sc3n(Cc3cc(C)ccc3C)c2=O)CN(C(C)=O)CC4)c(OC)c1 | · | · | · | 23µM* | · | ?
N#C/C(=C\c1ccc([N+](=O)[O-])cc1)C(=O)NCCCn1ccnc1 | ? | 0% | 3% | ? | -12 | ?
O=C(Cn1nc(-c2ccccc2Cl)ccc1=O)Nc1ccccc1-c1ccccc1 | 0% | -5% | ? | 18µM* | 1 | ?
Cc1ccc(NC(=O)c2cc(S(=O)(=O)NCCc3ccccc3)ccc2F)cc1Cl | ? | ? | -25% | ? | -88* | ?
